According to PubChem BioAssay (NCI):
This is part of a sample that, as a whole, favours compounds with a hit. Of some 79,000 tested, about 15% had one in any assay. The source made the active and inactive calls. Cut-off read from the data, not from the text of the source: active = growth inhibition above about 70%; inactive = the rest.

Experiments:
[1] = NCI Yeast Anticancer Drug Screen. Data for the rad50 strain (AID 155);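 note: 0% = growth of vehicle-only cultures of the same strain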; details: S. cerevisiae rad50 strain growth inhibition, active compounds read high
Method in brief: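 Compounds were tested on a yeast strain with an engineered DNA damage repair alteration; the reported value is growth inhibition normalised to vehicle treatment.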

[2] = NCI Yeast Anticancer Drug Screen. Data for the mec2-1 strain (AID 157); details: S. cerevisiae mec2-1 strain, active compounds read high
Method in brief: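 Using mec2-1 yeast: add compound, measure growth, express inhibition versus vehicle-treated cultures.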

[3] = NCI Yeast Anticancer Drug Screen. Data for the sgs1 mgt1 strain (AID 161);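 note: 0% = growth of cultures given vehicle only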; details: S. cerevisiae sgs1 mgt1 strain, active compounds read high
Method in brief: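 Compounds are added to genetically altered yeast, and growth is compared with cultures given vehicle alone to give percent inhibition.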

[4] = NCI Yeast Anticancer Drug Screen. Data for the cln2 rad14 strain (AID 165);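 note: 0% = growth equal to vehicle treated cultures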; details: S. cerevisiae cln2 rad14 strain, active compounds read high
Method in brief: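 Yeast strain cln2 rad14, bearing defects in cell cycle control and DNA repair, serves as the test system; values reflect growth inhibition compared with vehicle.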

[5] = NCI Yeast Anticancer Drug Screen. Data for the bub3 strain (AID 167); details: S. cerevisiae bub3 mutant strain, active compounds read high
Method in brief: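 Growth of a checkpoint-deficient yeast mutant is measured after compound exposure. Values represent inhibition relative to vehicle.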

[6] = NCI Yeast Anticancer Drug Screen. Data for the mlh1 rad18 strain (AID 175); details: S. cerevisiae mlh1 rad18 strain growth inhibition, active compounds read high
Method in brief: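 Steps: expose repair-defective yeast to compound; measure growth; express inhibition against vehicle-treated controls.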

[7] = at 5.0 µM (retest, dose inferred, filed as 0.5)
[8] = at 50.0 µM (retest, dose inferred, filed as 5.0)

Measured: growth inhibition

COc1cc(C(=O)C2OC2c2ccc(Cl)cc2)c([N+](=O)[O-])cc1OC (configuration not stated)
inactive: [1]; [7] 25% | [1]; [8] 51% | [1]; at 50.0 µM 54% | [2]; [7] 22% | [2]; [8] 47% | [2]; at 50.0 µM 26.4% | [3]; [7] 24% | [3]; [8] 61% | [3]; at 50.0 µM 54% | [4]; [7] 36% | [4]; [8] 57% | [4]; at 50.0 µM 58.5% | [5]; [7] 15% | [5]; [8] 51% | [5]; at 50.0 µM 36.8% | [6]; [7] 36% | [6]; at 50.0 µM 64.2%
active: [6]; [8] 85%

COc1cc(C(c2cc3c(cc2O)OCO3)N2CCN(C(c3cc(OC)c(OC)c(OC)c3)c3cc4c(cc3O)OCO4)CC2)cc(OC)c1OC (configuration not stated)
active: [2]; [8] 74% | [3]; [8] 88% | [4]; [8] 93% | [5]; [8] 91% | [6]; [8] 86%
inactive: [1]; [7] -2% | [1]; [8] 69% | [1]; at 50.0 µM 23.6% | [2]; [7] -1% | [2]; at 50.0 µM 32.9% | [3]; [7] -5% | [3]; at 50.0 µM 28.6% | [4]; [7] -6% | [4]; at 50.0 µM -35% | [5]; [7] -2% | [5]; at 50.0 µM 6.55% | [6]; [7] 2% | [6]; at 50.0 µM 64.1%

CC1(C)C2CCC(C2)C1OC(=O)c1ccccc1C(=O)O (configuration not stated)
active: [4]; at 50.0 µM 76.2% | [5]; at 50.0 µM 71%
inactive: [1]; [7] -7% | [1]; [8] 11% | [1]; at 50.0 µM 1.45% | [2]; [7] -2% | [2]; [8] 0% | [2]; at 50.0 µM 12.9% | [3]; [7] -5% | [3]; [8] 6% | [3]; at 50.0 µM -6.05% | [4]; [7] 10% | [4]; [8] 15% | [5]; [7] -2% | [5]; [8] 26% | [6]; [7] -21% | [6]; [8] 6% | [6]; at 50.0 µM 32.7%

Clc1ccc(C2=CCCc3ccccc32)cc1
inactive: [1]; [7] -3% | [1]; [8] 1% | [2]; [7] 6% | [2]; [8] -4% | [3]; [7] -14% | [3]; [8] 7% | [4]; [7] 5% | [4]; [8] -19% | [5]; [7] 6% | [5]; [8] -2% | [6]; [7] -2% | [6]; [8] 3%
active: [1]; at 50.0 µM 91.1% | [2]; at 50.0 µM 96.2% | [3]; at 50.0 µM 95.8% | [4]; at 50.0 µM 95.7% | [5]; at 50.0 µM 88.5% | [6]; at 50.0 µM 96.5%

O=C1CCCCC1=C(I)I
inactive: [1]; [7] 18% | [1]; [8] 18% | [1]; at 50.0 µM 56.2% | [2]; [7] 18% | [2]; [8] 18% | [2]; at 50.0 µM 66.5% | [3]; [7] 13% | [3]; [8] 13% | [3]; at 50.0 µM 68.8% | [4]; [7] -4% | [4]; [8] -4% | [4]; at 50.0 µM 39.8% | [5]; [7] 2% | [5]; [8] 2% | [6]; [7] 12% | [6]; [8] 12%
active: [5]; at 50.0 µM 74.4% | [6]; at 50.0 µM 72.2%

CC1(c2ccccc2)OC(=O)C=CC1=O (configuration not stated)
inactive: [1]; [7] 15% | [2]; [7] 28% | [3]; [7] 21% | [4]; [7] 8% | [5]; [7] 32% | [6]; [7] 27%
active: [1]; [8] 99% | [1]; at 50.0 µM 99.4% | [2]; [8] 98% | [2]; at 50.0 µM 99.7% | [3]; [8] 97% | [3]; at 50.0 µM 99.5% | [4]; [8] 100% | [4]; at 50.0 µM 99% | [5]; [8] 100% | [5]; at 50.0 µM 99.5% | [6]; [8] 99% | [6]; at 50.0 µM 99.5%

O=c1cccccc1[O-].O=c1cccccc1[O-].O=c1cccccc1[O-].[Ce+3]
active: [1]; at 50.0 µM 90% | [2]; at 50.0 µM 92% | [3]; at 50.0 µM 85% | [4]; at 50.0 µM 90.4% | [5]; at 50.0 µM 91.2% | [6]; at 50.0 µM 88.5%
inactive: [1]; [7] 31% | [1]; [8] 31% | [2]; [7] 20% | [2]; [8] 20% | [3]; [7] 13% | [3]; [8] 13% | [4]; [7] 16% | [4]; [8] 16% | [5]; [7] 10% | [5]; [8] 10% | [6]; [7] 26% | [6]; [8] 26%

CC(C)NCCCNc1nc(NCCCNC(C)C)c2nc(-c3ccccc3)c(-c3ccccc3)nc2n1
active: [1]; [8] 82% | [2]; [8] 88% | [3]; [8] 86% | [6]; [8] 90%
inactive: [1]; [7] 4% | [1]; at 50.0 µM 52% | [2]; [7] 1% | [2]; at 50.0 µM 58.7% | [3]; [7] -2% | [3]; at 50.0 µM 53.4% | [4]; [7] -3% | [4]; [8] 56% | [4]; at 50.0 µM 55.8% | [5]; [7] 0% | [5]; [8] 35% | [5]; at 50.0 µM 50.1% | [6]; [7] 2% | [6]; at 50.0 µM 57.2%

O=C(NCCCCC(NC(=O)OCc1ccccc1)C(=O)Nc1ccc(Nc2ccc(NC(=O)C(CCCCNC(=O)OCc3ccccc3)NC(=O)OCc3ccccc3)cc2)cc1)OCc1ccccc1 (configuration not stated)
inactive: [1]; [7] 0% | [1]; [8] -12% | [2]; [7] -3% | [2]; [8] -13% | [3]; [7] -2% | [3]; [8] -29% | [4]; [7] -1% | [4]; [8] 0% | [5]; [7] 2% | [5]; [8] 34% | [6]; [7] -1% | [6]; [8] -12%
active: [1]; at 50.0 µM 99% | [2]; at 50.0 µM 99.5% | [3]; at 50.0 µM 99.4% | [4]; at 50.0 µM 87.7% | [5]; at 50.0 µM 99.1% | [6]; at 50.0 µM 98.4%
